Assay [1] concerns Staphylococcus aureus. Briefly: Antibacterial activity against Staphylococcus aureus MRSA ATCC 43300 (CO-ADD:GP_020); MIC in CAMBH media using NBS plates, by Resazurin F(560/590). In kind it is functional. The settings on record: Concentration 20 uM, ASSAY_TEST Inhibition of Bacterial Growth, detection method Resazurin, Fluorescence (ex560/em590), MEDIA CAMHB, plate type 384well, CORNING #3640, time 18 hr.

In assay [2] the test system is Acinetobacter baumannii. Briefly: Antibacterial activity against Acinetobacter baumannii ATCC 19606 (CO-ADD:GN_034); MIC in CAMBH media using NBS plates, by Resazurin F(560/590). It counts as functional. The settings on record: Concentration 20 uM, ASSAY_TEST Inhibition of Bacterial Growth, detection method Resazurin, Fluorescence (ex560/em590), MEDIA CAMHB, plate type 384well, CORNING #3640, time 18 hr. (In general: The colour change of resazurin is a common sign of viable cells or microbes.)

The test system of assay [3] is Escherichia coli. Briefly: Antibacterial activity against Escherichia coli ATCC 25922 (CO-ADD:GN_001); MIC in CAMBH media using NBS plates, by Resazurin F(560/590). As to conditions: Concentration 20 uM, ASSAY_TEST Inhibition of Bacterial Growth, detection method Resazurin, Fluorescence (ex560/em590), MEDIA CAMHB, plate type 384well, CORNING #3640, time 18 hr. It counts as functional.

In assay [4] the test system is Klebsiella pneumoniae. The settings on record: Concentration 20 uM; ASSAY_TEST Inhibition of Bacterial Growth; detection method Absorption (OD600); MEDIA CAMHB; plate type 384well; NBS; CORNING #3640; time 18 hr.
Assay [5] has as its system Candida albicans. As to conditions: 20 µM.
Assay [6] has as its system Cryptococcus neoformans. As to conditions: Concentration 20 uM; ASSAY_TEST Inhibition of Fungal Growth; detection method Resazurin; Absorption (OD600-OD570); plate type 384well; NBS; CORNING #3640.

SMILES strings stand for the structures. For part of these data: Entries with a potency or affinity are not part of this list.

In the case of `O=c1cc(-c2ccc(O)cc2)oc2c(O)c(O)c(O)c(O)c12`, the Inhibition in assay [1] is 7.67%; in assay [2] it was -15.85%; in assay [3], 3.54%; in assay [4], 11.62%; in assay [5], 6.97%; in assay [6] it was -2.27%.

Take `COC(=O)C1CC(O)C(O)C(O)C1` (stereo not given): the Inhibition in assay [1] was 17.7%; in assay [2], -10.09%; in assay [3], 12.92%; in assay [4] it was 15.79%; in assay [5] it was 1.86%; in assay [6], -4.69%.

`CC(=O)NC1(C(=O)O)CCCC1`: the Inhibition was 8.27% in assay [1]; -6.77% in assay [2]; 8.7% in assay [3]; 15.18% in assay [4]; 4.3% in assay [5]; 0.8% in assay [6].

As to `CCOC(=O)c1nn(-c2ccccc2)cc1O`, the Inhibition in assay [1] is -14.3%; in assay [2] it was -10.69%; in assay [3] it was -0.72%; in assay [4], -1.36%; in assay [5], 0.93%; in assay [6], -2.21%.

For the compound `CC1(C)CC(Nc2ccc(Nc3ccccc3)cc2)CC(C)(C)N1`, the Inhibition is 6.04% in assay [1]; 9.93% in assay [2]; -3.22% in assay [3]; 10.49% in assay [4]; 1.33% in assay [5]; -0.13% in assay [6].

As to `COC1OC(CO)C(N=C(C)C)C1O` (stereo not given), the Inhibition in assay [1] is -11.36%; in assay [2] it was -14%; in assay [3], 0.14%; in assay [4], 2.78%; in assay [5] it was 0.83%; in assay [6] it was -10.33%.

In the case of `Cc1cccc(N2CCN(CC(O)COc3ccc(Cl)cc3)CC2)c1` (stereo not given), the Inhibition was 13.02% in assay [1]; 4.97% in assay [2]; 5.23% in assay [3]; 7.2% in assay [4]; 0.39% in assay [5]; -12.55% in assay [6].

For the compound `COC(=O)c1ccc(C(=O)OC)c(O)n1`, the Inhibition in assay [1] is 3.27%; in assay [2], 9.07%; in assay [3], 2.76%; in assay [4], 7.35%; in assay [5] it was 0.7%; in assay [6], -5.98%.

Take `CC(=O)Nc1ccc(S(=O)(=O)N/N=c2/sc3ccccc3n2C)cc1N`: the Inhibition in assay [1] is 12.5%; in assay [2], 3.99%; in assay [3] it was 3.58%; in assay [4], 3.38%; in assay [5] it was -0.64%; in assay [6], -8.3%.

For the compound `Cc1cc(C)n(C(=N)NC(=O)c2ccccc2)n1`, the Inhibition in assay [1] is 12.05%; in assay [2], 6.54%; in assay [3], -0.32%; in assay [4] it was 6.77%; in assay [5], 6.7%; in assay [6], -12%.

`CSc1ncc2ncn(C3OC(CO)C(O)C3O)c2n1` (stereo not given): the Inhibition is 5.7% in assay [1]; 9.73% in assay [2]; -9.56% in assay [3]; 13.33% in assay [4]; 3.06% in assay [5]; -1.46% in assay [6].

On to `Cc1nnc(-n2cccc2)s1`, for which the Inhibition is 4.2% in assay [1]; -10.69% in assay [2]; 7.04% in assay [3]; -0.01% in assay [4]; 2.45% in assay [5]; -10.77% in assay [6].

Take `CCN(c1ccccc1)c1nc(Cl)nc2c1cnn2C`: the Inhibition in assay [1] was 9.86%; in assay [2], 12.26%; in assay [3], 4.23%; in assay [4] it was 13.76%; in assay [5], 2.54%; in assay [6], -8.45%.

As to `Br.C=CC1CN2CCC1CC2C(O)c1ccnc2ccc(OC)cc12` (stereo not given), the Inhibition in assay [1] was -3.41%; in assay [2], 0.49%; in assay [3], 16.29%; in assay [4], 15.08%; in assay [5] it was -0.01%; in assay [6] it was 7.91%.

With `OCCCCc1nccc2c1[nH]c1ccccc12`, the Inhibition in assay [1] was -6.35%; in assay [2], -7.04%; in assay [3], -1.94%; in assay [4], -0.62%; in assay [5], 2.78%; in assay [6], -8.33%.

Regarding `c1ccc(-c2nc[nH]c2-c2ccccc2)cc1`, the Inhibition is 15.79% in assay [1]; -13.75% in assay [2]; 11.94% in assay [3]; 6.07% in assay [4]; -1.64% in assay [5]; -10.72% in assay [6].

In the case of `N=C1OC(c2ccccc2)C(O)=C1O` (stereo not given), the Inhibition was 0.33% in assay [1]; -10.5% in assay [2]; 6.34% in assay [3]; 8.48% in assay [4]; 7.04% in assay [5]; -2.61% in assay [6].

`CCOC(=O)/C(=N\O)C1=CSC2=NNC(C)(C)N12`: the Inhibition in assay [1] is 3.63%; in assay [2] it was -13.67%; in assay [3], 6.92%; in assay [4], 9.3%; in assay [5] it was 5.91%; in assay [6] it was -6.65%.

Consider `O=C(Nc1cccc([N+](=O)[O-])c1)c1cc2ccccc2cc1O`, for which the Inhibition is -1.88% in assay [1]; -9.44% in assay [2]; 23.78% in assay [3]; 3.58% in assay [4]; 12.7% in assay [5]; -10.5% in assay [6].

Take `CCOC(=O)CCCN(c1[nH]c(C)c(C)c1C#N)S(=O)(=O)c1ccc(C)cc1`: the Inhibition in assay [1] is 20.71%; in assay [2] it was -4.29%; in assay [3], 15.68%; in assay [4] it was 14.1%; in assay [5], -2.66%; in assay [6], -4.37%.

For `c1ccc(NCCSc2nc3ccccc3s2)cc1`, the Inhibition is 32.95% in assay [1]; -17.22% in assay [2]; 10.16% in assay [3]; 12.47% in assay [4]; 3.32% in assay [5]; 13.76% in assay [6].

On to `COc1cc2c(cc1OC)C(=O)Cc1ccc3c(c1CN(C)CC2)OCO3`, for which the Inhibition was 7.05% in assay [1]; 12.34% in assay [2]; 18.89% in assay [3]; 9.37% in assay [4]; -0.52% in assay [5]; -7.07% in assay [6].

As for `O=[N+]([O-])c1ccccc1/C=C/C=N/N=C/c1ccccc1O`, the Inhibition in assay [1] is 0.05%; in assay [2] it was -15.14%; in assay [3], 9.06%; in assay [4] it was 2.2%; in assay [5], 2.43%; in assay [6], 3.86%.

Regarding `CCN(CC)CCNc1c(C)nc(C#N)c(N)[n+]1[O-]`, the Inhibition in assay [1] was 6.23%; in assay [2], -9.24%; in assay [3], 11.24%; in assay [4], 8.95%; in assay [5], 2.9%; in assay [6], -16.29%.

In the case of `Cc1ccc(S(=O)(=O)NC(=O)Nc2nccs2)cc1`, the Inhibition in assay [1] is 16.17%; in assay [2], -9.13%; in assay [3], 9.78%; in assay [4] it was 14.17%; in assay [5] it was 1.46%; in assay [6], -5.56%.

By Inhibition is commonly meant the change of the read-out against control, counted positive when it falls.

These data come from ChEMBL document CHEMBL4296182, “CO-ADD screening of NIH NCI Diversity Set V”.
